From ChEMBL document CHEMBL3433997, “St. Jude Leishmania screening dataset” (2016)

Biological target: Solute carrier family 2, facilitated glucose transporter member 1 (Homo sapiens) (UniProt P11166)
Test: ST_JUDE_LEISH: Cytotoxicity at 2uM final concentration against transgenic Leishmania Mexicana promastigotes LmGLUT1 that are glucose transport deficient and complemented with the human glucose transporter GLUT1. Activity is measured by DNA content using SYBR green in vitro
Type: functional

Chain of Solute carrier family 2, facilitated glucose transporter member 1 (Homo sapiens) (P11166 whole entry): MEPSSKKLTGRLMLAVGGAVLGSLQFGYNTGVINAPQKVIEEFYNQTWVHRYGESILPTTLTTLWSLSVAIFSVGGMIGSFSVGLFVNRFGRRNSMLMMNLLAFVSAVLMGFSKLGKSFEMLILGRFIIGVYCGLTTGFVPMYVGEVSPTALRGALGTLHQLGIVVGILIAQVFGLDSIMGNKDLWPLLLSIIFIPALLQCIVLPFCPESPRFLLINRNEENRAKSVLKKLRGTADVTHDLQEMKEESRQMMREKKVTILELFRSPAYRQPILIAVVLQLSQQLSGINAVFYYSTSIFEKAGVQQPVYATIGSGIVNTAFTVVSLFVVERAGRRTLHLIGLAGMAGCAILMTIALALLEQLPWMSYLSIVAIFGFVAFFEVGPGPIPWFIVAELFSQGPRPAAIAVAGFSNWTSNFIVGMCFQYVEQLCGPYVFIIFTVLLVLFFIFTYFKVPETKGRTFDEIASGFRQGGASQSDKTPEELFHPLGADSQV

SMILES | inhibition [%]
N#Cc1ccc(-c2ccc(C(=O)NCCCCN3CCC(c4cc(Br)c5c(c4OCC(N)=O)CCCC5)CC3)cc2)cc1 | 2.88
CCNc1cc(C(=O)N[C@@H](Cc2ccccc2)[C@H](O)CNC23CCC(CC2)C3)cc(N2CCCCS2(=O)=O)c1 | 0.79
O=C(/C=C/c1ccc(Cl)c(Cl)c1)NCCCCCN1CCC(NC(=O)Nc2cc(F)cc(F)c2)CC1 | -0.2
Cc1nc2nc(N)nc(N)c2c(C)c1Cc1ccccc1 | 3.29
CCCCCCCCCC(=O)NCC1CC(Br)=NO1 (stereo not given) | -2
O=C1NC(C(=O)Nc2ccccc2)C(c2ccccc2)S1 (stereo not given) | -0.88
COC(=O)c1ccc(CCC(C)NCC(O)c2cccc(C(F)(F)F)c2)cc1 (stereo not given) | 0.8
Cc1cccc2nc(-c3ccc(-c4cccc(NC(=O)C(=O)c5cccn5C)c4)cc3)[nH]c12 | 4.58
Cc1nc2ccc(-c3ccc(OC(F)(F)F)cc3)cc2c(O)c1C#N | -2.1
Nc1cc(-c2ccc(Br)cc2O)nc2ccccc12 | 1.51
CC[C@H]1CN(Cc2ccco2)CC[C@H]1CCCc1ccnc2ccc(O)cc12 | 4.7
Nc1ncc(-c2cn[nH]c2)cc1-c1nc2ccc(Cl)cc2[nH]1 | 2.56
CCN(CC)CCNc1nccc(N(C)c2ccc(NC(=O)Nc3cc(C(F)(F)F)ccc3F)cc2)n1 | 5.98
CCCCCCc1cc2cc(-c3csc(C=Cc4ccccc4)n3)c(=O)oc2cc1O | 9.95
CN1CCCN(Cc2cccc(-c3cccc(NC(=O)c4ccc(Cl)cc4)c3)c2)CC1 | 5.97
Cc1nc(-c2cccc(Nc3ccnc4cc(-c5nccs5)ccc34)c2)no1 | 2.59
O=C(/C=C/c1ccc(Cl)c(Cl)c1)NCCCCCN1CCC(CCNC(=O)C2(c3ccc(Cl)cc3)CC2)CC1 | 16.5
O=C(NCC(NCCCNc1cc(=O)c2ccccc2[nH]1)c1cc(Br)cc(Br)c1)C1=CCCC1 (stereo not given) | 3.18
Cc1cnc(Nc2cccc(CCN3CCOCC3)c2)nc1NC(C)C | 9.35
COc1cccc(CNC(=O)c2cccc(-c3cccc(CN4CCC(N5CCCC5)CC4)c3)n2)c1 | 4.26

SMILES | inhibition [%]
CCc1c(CCNCCCCCCNCc2ccc3c(c2CC)OCO3)ccc(OC)c1OC | 10.6
CCCN(CCC)C(=O)c1cc(C(=O)N[C@@H](Cc2ccccc2)[C@H](O)CNCc2cccc(C(F)(F)F)c2)cc(N2CCCCS2(=O)=O)c1 | -1.33
COc1cc2nc(NCCc3ccccc3)nc(NCCCc3ccccc3)c2cc1OC | 6.89
CC(C)Cc1ccc(N2CCN(CCCCNC(=O)c3ccc(NC(=O)c4ccc(Cl)c(Cl)c4)cc3)CC2)cc1 | 1.28
COc1cc2c(Nc3cccc(NC(=O)c4ccccc4)c3)ncnc2cc1OCCCN1CCOCC1 | 0.63
N#Cc1ccccc1S(=O)(=O)N1CCCC(CNC(=O)[C@H](CC2CCCCC2)NC(=O)c2cc3ccccc3s2)C1 (stereo not given in full) | 1.08
c1cncc(Oc2ccc(Nc3ccnc4cc(-c5cccc(CN6CCCCC6)c5)ccc34)cc2)c1 | 3.68
O=C(/C=C/c1ccc(C(F)(F)F)cc1)NCCCCCN1CCCN(C(=O)Nc2ccc(Cl)c(C(F)(F)F)c2)CC1 | -0.16
COc1ccc(CNC(=O)Nc2cccc(-c3csc(NC(=N)N)n3)c2)cc1 | -2.22
CCCCCCn1c(Sc2ccc(C#N)c([N+](=O)[O-])c2)nnc1-c1ccc(OC)cc1 | 5.67
CC(C)CN(C)c1ncnc2c1nc(-c1cncc(C#N)c1)n2CCNCc1ccccc1 | 3.34
Cc1cc2nc(N=C3NC4(c5ccccn5)NC(=Nc5nc6cc(C)c(C)cc6[nH]5)NC4(c4ccccn4)N3)[nH]c2cc1C (stereo not given) | 2.01
O=C(NC1CC1)c1ccc2cc(C(=O)N3Cc4ccccc4C(c4ccccc4)C3)ccc2c1 (stereo not given) | 2.37
CN1CCCC1CCOc1ccc2c(c1)N(C(=O)Nc1cc(Br)cc(C(F)(F)F)c1)CC2 (stereo not given) | -1.82
Cc1ccc(C(C#N)c2ccc3c(C(F)(F)F)cc(C(F)(F)F)nc3n2)cc1 (stereo not given) | 1.88
Cc1c(CNCCCNc2nc3cscc3[nH]2)sc(C(F)F)c1Br | 6.65
N#Cc1cccc(CN(Cc2ccc(Cl)c(Cl)c2)S(=O)(=O)c2cccc([N+](=O)[O-])c2)c1 | 2.24
COc1ccc(-c2ccc(NC(=O)c3ccc(C#N)cc3)cc2)cc1CN1CCNCC1 | 10.9
CN(C)CCOc1cc(O)c2c(c1)OC(C)(C)C=C2c1cccs1 | -0.97
O=C(/C=C/c1ccc(C(F)(F)F)cc1)NCCCCCN1CCN(C(=O)Nc2ccc(F)c(Cl)c2)CC1 | 3.33

Biological target: Hexose transporter 1 (Plasmodium falciparum) (UniProt O97467)
Test: ST_JUDE_LEISH: Cytotoxicity at 2uM final concentration against transgenic Leishmania Mexicana promastigotes LmPfHT that are glucose transport deficient and complemented with the Plasmodium falciparum hexose transporter. Activity is measured by DNA content using SYBR green in vitro
Type: functional

SMILES | inhibition [%]
N#Cc1ccc(-c2ccc(C(=O)NCCCCN3CCC(c4cc(Br)c5c(c4OCC(N)=O)CCCC5)CC3)cc2)cc1 | 1.24
CCNc1cc(C(=O)N[C@@H](Cc2ccccc2)[C@H](O)CNC23CCC(CC2)C3)cc(N2CCCCS2(=O)=O)c1 | -1.58
O=C(/C=C/c1ccc(Cl)c(Cl)c1)NCCCCCN1CCC(NC(=O)Nc2cc(F)cc(F)c2)CC1 | 1.46
Cc1nc2nc(N)nc(N)c2c(C)c1Cc1ccccc1 | 2.88
CCCCCCCCCC(=O)NCC1CC(Br)=NO1 (stereo not given) | -0.61
O=C1NC(C(=O)Nc2ccccc2)C(c2ccccc2)S1 (stereo not given) | -1.96
COC(=O)c1ccc(CCC(C)NCC(O)c2cccc(C(F)(F)F)c2)cc1 (stereo not given) | 0.12
Cc1cccc2nc(-c3ccc(-c4cccc(NC(=O)C(=O)c5cccn5C)c4)cc3)[nH]c12 | 2.19
Cc1nc2ccc(-c3ccc(OC(F)(F)F)cc3)cc2c(O)c1C#N | 0.11
Nc1cc(-c2ccc(Br)cc2O)nc2ccccc12 | 0.65
CC[C@H]1CN(Cc2ccco2)CC[C@H]1CCCc1ccnc2ccc(O)cc12 | 4.86
Nc1ncc(-c2cn[nH]c2)cc1-c1nc2ccc(Cl)cc2[nH]1 | 3.75
CCN(CC)CCNc1nccc(N(C)c2ccc(NC(=O)Nc3cc(C(F)(F)F)ccc3F)cc2)n1 | 2.93
CCCCCCc1cc2cc(-c3csc(C=Cc4ccccc4)n3)c(=O)oc2cc1O | 10.6
CN1CCCN(Cc2cccc(-c3cccc(NC(=O)c4ccc(Cl)cc4)c3)c2)CC1 | 4.21
Cc1nc(-c2cccc(Nc3ccnc4cc(-c5nccs5)ccc34)c2)no1 | 2.43
O=C(/C=C/c1ccc(Cl)c(Cl)c1)NCCCCCN1CCC(CCNC(=O)C2(c3ccc(Cl)cc3)CC2)CC1 | 6.12
O=C(NCC(NCCCNc1cc(=O)c2ccccc2[nH]1)c1cc(Br)cc(Br)c1)C1=CCCC1 (stereo not given) | 4.82
Cc1cnc(Nc2cccc(CCN3CCOCC3)c2)nc1NC(C)C | 9.73
COc1cccc(CNC(=O)c2cccc(-c3cccc(CN4CCC(N5CCCC5)CC4)c3)n2)c1 | 4.42

SMILES | inhibition [%]
CCc1c(CCNCCCCCCNCc2ccc3c(c2CC)OCO3)ccc(OC)c1OC | 0.77
CCCN(CCC)C(=O)c1cc(C(=O)N[C@@H](Cc2ccccc2)[C@H](O)CNCc2cccc(C(F)(F)F)c2)cc(N2CCCCS2(=O)=O)c1 | -0.49
COc1cc2nc(NCCc3ccccc3)nc(NCCCc3ccccc3)c2cc1OC | 10.1
CC(C)Cc1ccc(N2CCN(CCCCNC(=O)c3ccc(NC(=O)c4ccc(Cl)c(Cl)c4)cc3)CC2)cc1 | 1.46
COc1cc2c(Nc3cccc(NC(=O)c4ccccc4)c3)ncnc2cc1OCCCN1CCOCC1 | 2.08
N#Cc1ccccc1S(=O)(=O)N1CCCC(CNC(=O)[C@H](CC2CCCCC2)NC(=O)c2cc3ccccc3s2)C1 (stereo not given in full) | 2.15
c1cncc(Oc2ccc(Nc3ccnc4cc(-c5cccc(CN6CCCCC6)c5)ccc34)cc2)c1 | 2.51
O=C(/C=C/c1ccc(C(F)(F)F)cc1)NCCCCCN1CCCN(C(=O)Nc2ccc(Cl)c(C(F)(F)F)c2)CC1 | 0.4
COc1ccc(CNC(=O)Nc2cccc(-c3csc(NC(=N)N)n3)c2)cc1 | -0.98
CCCCCCn1c(Sc2ccc(C#N)c([N+](=O)[O-])c2)nnc1-c1ccc(OC)cc1 | 5.13
CC(C)CN(C)c1ncnc2c1nc(-c1cncc(C#N)c1)n2CCNCc1ccccc1 | 3.26
Cc1cc2nc(N=C3NC4(c5ccccn5)NC(=Nc5nc6cc(C)c(C)cc6[nH]5)NC4(c4ccccn4)N3)[nH]c2cc1C (stereo not given) | -0.16
O=C(NC1CC1)c1ccc2cc(C(=O)N3Cc4ccccc4C(c4ccccc4)C3)ccc2c1 (stereo not given) | -0.61
CN1CCCC1CCOc1ccc2c(c1)N(C(=O)Nc1cc(Br)cc(C(F)(F)F)c1)CC2 (stereo not given) | -2.4
Cc1ccc(C(C#N)c2ccc3c(C(F)(F)F)cc(C(F)(F)F)nc3n2)cc1 (stereo not given) | 2.44
Cc1c(CNCCCNc2nc3cscc3[nH]2)sc(C(F)F)c1Br | 4.46
N#Cc1cccc(CN(Cc2ccc(Cl)c(Cl)c2)S(=O)(=O)c2cccc([N+](=O)[O-])c2)c1 | -0.37
COc1ccc(-c2ccc(NC(=O)c3ccc(C#N)cc3)cc2)cc1CN1CCNCC1 | 7.81
CN(C)CCOc1cc(O)c2c(c1)OC(C)(C)C=C2c1cccs1 | -1.11
O=C(/C=C/c1ccc(C(F)(F)F)cc1)NCCCCCN1CCN(C(=O)Nc2ccc(F)c(Cl)c2)CC1 | 2.52
